Screening data: PubChem BioAssay, National Center for Advancing Translational Sciences (NCATS)
Only some compounds are listed: those with a hit (about 21% of all), similar ones and a draw of the others.
TDP1 cell CPT: qHTS for Inhibitors of human tyrosyl-DNA phosphodiesterase 1 (TDP1): qHTS in cells in presence of CPT; chicken DT40 Tdp1-/-;hTDP1 cells + 20 nM CPT, ATP luminescence, 48 h; Potency, µM (top dose mostly 46.2 µM), most hits filed as inhibitors; 420,000 tested, 12% active; AID 686979, 2013; note: nearly all actives have a fitted effect of over 55% in size
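Cell growth measured by CellTiter-Glo luminescence after a minimum 48 h, 37 C compound exposure with 20 nM CPT in Tdp1-knockout DT40 cells stably expressing hTDP1, seeded 400/well; qHTS titration format.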
DRD3 agonist: qHTS of D3 Dopamine Receptor Agonist: qHTS | D3R DiscoveRx beta-arrestin cells, luminescence, 90 min | max activation, % | 410,000 tested, 0.58% active | AID 652048, 2013; in the data active = max activation above about 30%
Target sequence (P35462 whole entry, looked up): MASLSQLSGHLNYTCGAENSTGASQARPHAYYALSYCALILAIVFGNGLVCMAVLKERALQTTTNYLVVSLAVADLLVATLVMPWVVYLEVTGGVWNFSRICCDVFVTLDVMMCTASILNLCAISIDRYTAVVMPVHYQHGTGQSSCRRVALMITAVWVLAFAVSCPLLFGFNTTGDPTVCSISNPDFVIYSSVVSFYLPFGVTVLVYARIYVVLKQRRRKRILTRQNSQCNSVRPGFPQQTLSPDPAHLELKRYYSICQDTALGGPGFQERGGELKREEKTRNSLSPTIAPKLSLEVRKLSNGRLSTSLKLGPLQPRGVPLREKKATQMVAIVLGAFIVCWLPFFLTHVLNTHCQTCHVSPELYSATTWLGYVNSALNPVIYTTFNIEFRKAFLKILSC
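Agonist-mode cell screen: cells plated at 1500/well and incubated overnight at 37 °C, then exposed to library compounds for 90 min at 37 °C. Detection reagent was added for 30–60 min at room temperature, and luminescence was read.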
D3 antag: qHTS of D3 Dopamine Receptor Antagonist: qHTS; D(3) dopamine receptor (Homo sapiens), P35462; D3R cells, DiscoveRx beta-arrestin luminescence, antagonist mode; active compounds read low; max response, negative = inhibition, %; 360,000 tested, 2.5% active; AID 652054, 2013; in the data active = max response below about -50%; inconclusive = no clear call, values can overlap the other calls
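Cells expressing the human receptor were seeded at 1500 cells/well, incubated overnight at 37 degrees C in 5% CO2, then exposed to library compounds with dopamine controls for 90 minutes at 37 degrees C before luminescent detection.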
IL-1B inflam inh: qHTS for Inhibitors of Inflammasome Signaling: IL-1-beta AlphaLISA Primary Screen; THP-1 LPS/ATP IL-1B secretion, AlphaLISA, 16 h; active compounds read low; activity change, % at 57.5 µM; 360,000 tested, 4.7% active; in the data active = activity change below about -50%; inconclusive = mostly about -30% to -49%
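THP-1 cells pretreated 1 hr with compounds (up to 57.5 uM final), then stimulated with LPS (250 ng/mL final) plus ATP (1.25 mM final); secreted IL-1B measured by AlphaLISA after 16 hr, decreased signal indicating inhibition.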
ClpP mod: qHTS Assay for Activators of ClpP. ATP-dependent Clp protease proteolytic subunit (Bacillus subtilis (strain 168)), P80244. purified B. subtilis ClpP, FRET peptide cleavage, 20 min. Potency, µM (highest dose often 57.5 µM). 340,000 tested, 1.9% active. AID 651965, 2013; active = well fitted falling curve with a large enough effect; inconclusive = small, poorly fitted or top-dose-only effect; inactive = no such curve, though single readings can be large or run the other way; note: the source files actives as falling curves though it sought activators and does not explain the sign; nearly all actives have a fitted effect of over 65% in size
Target sequence (P80244 whole entry, looked up): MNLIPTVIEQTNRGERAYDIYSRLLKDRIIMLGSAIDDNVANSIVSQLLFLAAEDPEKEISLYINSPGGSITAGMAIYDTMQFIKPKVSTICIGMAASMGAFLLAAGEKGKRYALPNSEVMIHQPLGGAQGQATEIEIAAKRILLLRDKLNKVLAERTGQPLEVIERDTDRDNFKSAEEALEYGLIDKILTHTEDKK
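Buffer: 100 mM Tris/HCl pH8, 100 mM KCl, 0.05% low protease BSA, 2.5% glycerol, 0.01% Tween-20. ClpP 10 microg/mL final; 20 min RT; delta FRET normalized to ADEP and DMSO controls.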
DT40 TDP1 no CPT: qHTS for Inhibitors of human tyrosyl-DNA phosphodiesterase 1 (TDP1): qHTS in cells in absence of CPT; DT40 Tdp1-/- hTDP1 cells, no CPT, ATP luminescence, 48 h; Potency, µM (highest dose often 46.2 µM), hits mostly inhibitors; 420,000 tested, 15% active; note: nearly all actives have a fitted effect of over 55% in size
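Stably hTDP1-transfected Tdp1-null chicken DT40 cells were treated with library compounds minus camptothecin and grown for at least 48 hr at 37 °C, after which cellular ATP was quantified by luminescence.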
Numbers stand for hits; n = inactive; u = inconclusive; x = no result shown; ! = not active in a repeat. Unless noted, calls come from the whole dose curve; as a rule, active = well fitted inhibition curve with a large enough effect; inconclusive = small, poorly fitted or top-dose-only effect; inactive = flat fitted curve, though single readings scatter.

SMILES	TDP1 cell CPT	DRD3 agonist	D3 antag	IL-1B inflam inh	ClpP mod	DT40 TDP1 no CPT
CCSc1cc(C2C(C#N)=C(N)Oc3n[nH]c(C)c32)c(C)o1 (stereo unspecified)	u	n	n	-97	n	16µM
Cc1ccsc1C(=O)C1CCCN(Cc2ccc(-n3cccn3)cc2)C1 (stereo unspecified)	21µM	n	-63	n	n	15µM
COc1ccc(C(=O)Nc2ccccc2-c2nnn(CC(=O)Nc3ccc4c(c3)OCCO4)n2)cc1	u	n	n	n	u	u
Cc1nc2cc(-c3cccc(F)c3)nn2c(C)c1CCC(=O)N1CCC2(CC1)OCCO2	16µM	n	n	n	u	u
CCOc1ccc(-c2nc(CSCC(=O)NCCc3ccc(OCC)c(OCC)c3)c(C)o2)cc1	14.6µM	n	x	x	n	16.4µM
CCN1C[C@]2(CO)CC[C@H](OC)[C@@]34C5C[C@H]6[C@H](OC)C5[C@](O)(C[C@H]6OC)[C@@](O)(C(OC)C23)[C@@H]14 (stereo partly specified)	n	n	n	n	n	n
CCN(CC)c1ccc(N=Cc2c(O)n(-c3ccccc3C)c(=O)[nH]c2=O)cc1	23µM	n	n	n	n	u
O=C(COc1ccc(Cl)cc1)NCCc1cnc[nH]1	n	n	n	n	n	n
CC(Cc1ccccc1)NC(=O)/C=C/c1ccc(Cl)cc1 (stereo unspecified)	u	n	n	-54	n	u
Cn1c(=O)oc2cc(S(=O)(=O)N3CCC(C(=O)N4CCN(c5ccc(F)cc5)CC4)CC3)ccc21	26µM	n	n	n	n	9.2µM
CN(C)c1ccc(/C=C2\C(=O)NC(=O)N(CCc3ccc(F)cc3)C2=O)cc1	n	n	n	n	n	n
S=c1[nH]nc(-c2ccc3ccccc3n2)n1-c1ccc2c(c1)OCCO2	n	n	u	n	n	u
CCCCNCC(O)c1ccc(O)cc1 (stereo unspecified)	n	n	x	x	x	n
COC(=O)C1=C(c2ccc(OCc3ccccc3)cc2)C[C@@H]2CC[C@H]1N2C(=O)NC1CCN(Cc2ccccc2)CC1	8.2µM	n	-94	n	n	7.3µM
COc1ccc(NC(=O)CCn2cc(C)c3ccccc32)cc1	n	n	n	n	n	u
CCC1Nc2ncnc(N3CCN(c4ccccn4)CC3)c2N(Cc2ccc(Br)cc2)C1=O (stereo unspecified)	u	n	-142	u	n	u
O=P1(Oc2ccccc2)CC=C[C@H](COCc2ccccc2)O1 (stereo partly specified)	n	n	n	n	n	n
N#CCCn1cc(C(=O)Nc2ccccc2Br)c(-c2ccc3c(c2)OCCO3)n1	n	n	n	n	n	u
CN1CCN(c2ccc([N+](=O)[O-])c(N)c2)CC1	n	n	n	n	n	n
CN[C@@H]1C[C@@H](c2ccc(Cl)c(Cl)c2)c2ccccc21	24µM	n	x	x	x	12µM
Cc1nc2c(c(C)nn2-c2ccccc2)c(C)c1CCC(=O)N1CCC2(CC1)OCCO2	u	n	n	n	u	u
Cc1cc(C)cc(-n2c(=O)[nH]c3ccccc3c2=O)c1	18µM	n	x	x	n	u
Cc1ccsc1-c1nc(CSCC(=O)N2CCC3(CC2)OCCO3)c(C)o1	23µM	n	n	n	32µM	16µM
COc1ccc(CN2C(=O)NC(=O)/C(=C/c3ccc([N+](=O)[O-])s3)C2=O)cc1	10µM	n	n	n	x	4.6µM
COc1cccc(N2C(=O)/C(=C/c3ccc(C)o3)C(=O)NC2=S)c1	15µM	n	n	n	n	15µM
SMILES	TDP1 cell CPT	DRD3 agonist	D3 antag	IL-1B inflam inh	ClpP mod	DT40 TDP1 no CPT
COc1ccc(C(=O)O[C@H]2CC[C@@]3(C)C4CCC5[C@]6(O)C[C@H](O)[C@@]7(O)C(CN8C[C@@H](C)CC[C@H]8[C@@]7(C)O)[C@]6(O)C[C@@]53O[C@@]42O)cc1OC (stereo partly specified)	n	x	x	x	x	n
CCOP(=O)(OCC)c1ccc(OP(=O)(c2cccc([N+](=O)[O-])c2)c2cccc([N+](=O)[O-])c2)cc1	n	n	n	n	35µM	n
COc1ccc(-c2cc(=Nc3ccccc3)c3cc(C)ccc3o2)cc1	u	n	n	n	n	u
Cc1cccc(N2CCC3(CC2)C(=O)NC(=O)NC3=O)c1	n	n	n	n	n	n
N#CC(C#N)=Cc1cc(O)c(O)c(O)c1	9.44µM	n	x	x	x	15µM
O=S(=O)(c1ccccc1C(F)(F)F)N1CCN(c2ncnc3sccc23)CC1	15µM	n	n	-62	n	8.2µM
CCS(=O)(=O)Nc1ccc(C2=NN(C(=O)c3ccco3)C(c3ccc(Cl)o3)C2)cc1 (stereo unspecified)	u	n	n	-63	n	23µM
O=S1(=O)N(Cc2ccccc2)CCCN1Cc1ccc(F)cc1Cl	u	n	x	x	n	u
Cc1ccc2c(c1)cc1c(=O)n(CC(=O)N3CCC4(CC3)OCCO4)nc(C)n12	u	n	n	n	n	u
Cc1ccc(Cl)cc1N1CCN(C(=O)c2cn(CC(C)C)c(=O)c3c2c2ccccc2n3C)CC1	6.5µM	n	x	x	13µM	4.6µM
CCCNC(=O)c1c(N)n(CC2CCCO2)c2nc3ccccc3nc12 (stereo unspecified)	u	n	n	n	18µM	21µM
N[C@@H](Cn1ccc(=O)n(Cc2ccc(C(=O)O)cc2)c1=O)C(=O)O	n	x	x	x	x	n
CNc1ccc2oc(C[C@H]3O[C@]4(CC[C@H]3C)O[C@H]([C@H](C)C(=O)c3ccc[nH]3)[C@H](C)C[C@H]4C)nc2c1C(=O)O	1.5µM	x	x	x	x	1.1µM
C[C@@]12N[C@@H](Cc3ccccc31)c1ccccc12	n	n	n	n	n	n
CCCCCn1c(SCCCC)nc2c1c(=O)[nH]c(=O)n2C	u	n	n	n	n	u
